Assay in all cases: NCI-60 one-dose screen, 48 h (100 = growth as untreated, 0 = no growth, -100 = all killed)
What all share (settings): 10 µM unless noted

Assay [1] relates to T-47D breast.
Assay [2] has as its system BT-549 breast.
Assay [3] has as its system SW-620 colon.
Assay [4] relates to MCF7 breast.
Assay [5] concerns HCT-116 colon.
Assay [6] concerns HCC-2998 colon.
The subject of assay [7] is KM12 colon.
The subject of assay [8] is MDA-MB-435 melanoma.

This is part of a sample that, as a whole, favours compounds with a hit. Of some 83,000 tested, about 20% had one in any assay.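 Treatment: one concentration, 48 hours, 96-well format. Scoring: percent growth, with anything below 10 considered active.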 Values without a mark were called inactive. The source made the active and inactive calls.

Turning to `c1ccc(-c2ccc3ccccc3c2)cc1`, the growth in assay [1] was 81.4%; in assay [2], 98.8%; in assay [3], 90.5%; in assay [4], 82.2%; in assay [5] it was 95.9%; in assay [6], 107%. Also, the growth in assay [7] is 92.9%.

As for `COc1ccc2c(ccc[n+]2C)c1`, the growth was 102% in assay [1]; 113% in assay [2]; 101% in assay [3]; 96.1% in assay [4]; 99.8% in assay [5]; 90.6% in assay [7].

As to `O=C1C=C(c2ccccc2)C(O)(c2ccccc2)C1` (stereo not drawn), the growth in assay [1] is 90.6%; in assay [2] it was 94.8%; in assay [3] it was 108%; in assay [4], 98.2%; in assay [5] it was 98.4%; in assay [6], 122%. The growth in assay [7] is 107%.

Consider `NC(=O)c1cc2c3ccccc3ccn2c1-c1ccccc1`, for which the growth is 88.7% in assay [1]; 25.5% in assay [2]; 33.7% in assay [3]; 10.3% in assay [4]; -32.6% (active) in assay [5]; -6.31% (active) in assay [6]. Also, the growth in assay [7] was 4.03% (active).

On to `O=c1[nH]c(=O)c2cc(Cl)cc(Cl)c2[nH]1`, for which the growth in assay [1] was 111%; in assay [2] it was 91.4%; in assay [3] it was 105%; in assay [5], 98.3%; in assay [7], 106%.

For `CCNCC(C)(C)O`, the growth is 104% in assay [1]; 105% in assay [2]; 106% in assay [3]; 97.1% in assay [4]; 101% in assay [5]; 109% in assay [6]. Further, in assay [7], the growth was 113%.

Regarding `O=C(c1ccccc1)c1ccc(-c2ccc(O)cc2)cc1`, the growth is 50.6% in assay [1]; 52.3% in assay [2]; 45.4% in assay [3]; 23.3% in assay [4]; 59.4% in assay [5]; 35.2% in assay [7].

For the compound `CCOc1ccc(NC(=S)N2CCC(CCCC3CCN(C(=S)Nc4ccc(OCC)cc4)CC3)CC2)cc1`, the growth in assay [1] was 67.8%; in assay [8], 90.4%; in assay [3] it was 98.3%; in assay [4] it was 84.1%; in assay [5], 84.5%; in assay [6] it was 85.6%. The growth in assay [7] was 90.6%.

Take `Cc1ccc(NCN2C(=O)c3ccccc3C2=O)c(C)n1`: the growth in assay [1] is 119%; in assay [2], 108%; in assay [3] it was 108%; in assay [4], 112%; in assay [6] it was 106%; in assay [7] it was 99.5%.

`Cc1ccc(NC(=O)c2ccccc2Cl)cc1`: the growth in assay [1] was 112%; in assay [8] it was 109%; in assay [3], 109%; in assay [4], 99.4%; in assay [5], 114%; in assay [6] it was 124%. For the same compound, the growth in assay [7] was 105%.

On to `CCOC(=O)c1c(C)[nH]c(C)c1C=O`, for which the growth is 82% in assay [1]; 95.8% in assay [2]; 97.9% in assay [3]; 89.1% in assay [4]; 101% in assay [5]; 92.9% in assay [6]. For the same compound, in assay [7], the growth is 104%.

With `O=C(N/N=C\c1ccc(Cl)cc1Cl)c1ccncc1`, the growth in assay [1] was 96.6%; in assay [2], 65.7%; in assay [3], 111%; in assay [4], 87.2%; in assay [5] it was 101%; in assay [7], 112%.

Regarding `C=CCNC(=S)N/C=C(/C(=O)c1ccccc1)c1ccccc1`, the growth in assay [1] was 99.4%; in assay [2] it was 98.2%; in assay [3], 98.9%; in assay [4], 97.6%; in assay [5], 115%; in assay [7] it was 104%.

Turning to `CC1CC2C3CCC4=CC(=O)CCC4(C)C3CCC2(C)C1(O)C(=O)CO` (stereo not drawn), the growth in assay [1] was 103%; in assay [8] it was 115%; in assay [3] it was 113%; in assay [4] it was 99.8%; in assay [5], 109%; in assay [6], 104%. Also, the growth in assay [7] was 119%.

With `O=[N+]([O-])c1ccc(-c2nc(N(CCO)CCO)c3ccccc3n2)o1`, the growth in assay [1] is 8.21% (active); in assay [2], -88.5% (active); in assay [3] it was -8.14% (active); in assay [4], 0.425% (active); in assay [5], -7.95% (active); in assay [6], -93.2% (active). Besides, the growth in assay [7] was -29.1% (active).

Consider `Oc1ccc(CCC2CCNc3ccccc32)cc1` (stereo not drawn), for which the growth was 63.9% in assay [1]; 47.2% in assay [2]; 97.2% in assay [3]; 98.6% in assay [4]; 89.3% in assay [5]; 102% in assay [6]. Besides, in assay [7], the growth is 88.4%.

Turning to `Cc1c(Cl)cccc1NC(=S)NC(=O)c1ccccc1`, the growth is 64.8% in assay [1]; 115% in assay [2]; 106% in assay [3]; 53.3% in assay [4]; 106% in assay [5]; 89.6% in assay [7].

As for `CC(=O)Nc1ccc(C(=O)c2ccc(S(=O)(=O)Nc3ccccc3)cc2)cc1`, the growth in assay [1] is 99.2%; in assay [8], 101%; in assay [3] it was 103%; in assay [4] it was 85.3%; in assay [5] it was 75.4%; in assay [6], -97.1% (active). The growth in assay [7] is 108%.

For `CCOC(=O)C(C#N)=C1CCN(C)CC1`, the growth was 106% in assay [1], 103% in assay [2], 97.2% in assay [3] and 97.7% in assay [7].

For `CC(CCC#N)(CCC#N)C(=O)c1ccccc1`, the growth was 93.8% in assay [1]; 107% in assay [8]; 103% in assay [3]; 95.9% in assay [4]; 112% in assay [5]; 101% in assay [6]. Further, the growth in assay [7] was 108%.

Turning to `CCOC(OCC)C(=O)c1ccccc1`, the growth in assay [1] is 103%; in assay [2], 101%; in assay [3] it was 92.3%; in assay [4] it was 94.4%; in assay [5], 108%; in assay [6] it was 112%. Besides, the growth in assay [7] was 99.4%.

On to `CC(=O)N=c1ccc2nc3c(cc(N)c4ccccc43)oc-2c1`, for which the growth in assay [1] was -57.8% (active); in assay [2], 10.4%; in assay [3] it was -88.7% (active); in assay [4], -74.9% (active); in assay [5] it was -45.2% (active); in assay [6], -4.32% (active). The growth in assay [7] is -59.9% (active).

Source of the values: PubChem BioAssay (NCI).
